Source: PubChem BioAssay (The Scripps Research Institute Molecular Screening Center)
GPR151 ag – activates the human receptor GPR151 | PathHunter beta-arrestin GPR151 cells, luminescence | Q8TDV0 | 650,000 compounds, 1% hits | activation, % at 11.2 µM | AID 1508602; in the data active = activation above about 4.9%;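 also: 0% = median of compound wells and 100% = cells with positive control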
MITF inh – blocks human microphthalmia-associated transcription factor | AlphaScreen MITF homodimerization, bead proximity signal | AID 1259374 | 650,000 compounds, 0.91% hits | inhibition, % at 2.6 µM; in the data active = inhibition above about 50%;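 also: 0% = vehicle wells with protein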
Target sequence (O75030 whole entry, looked up): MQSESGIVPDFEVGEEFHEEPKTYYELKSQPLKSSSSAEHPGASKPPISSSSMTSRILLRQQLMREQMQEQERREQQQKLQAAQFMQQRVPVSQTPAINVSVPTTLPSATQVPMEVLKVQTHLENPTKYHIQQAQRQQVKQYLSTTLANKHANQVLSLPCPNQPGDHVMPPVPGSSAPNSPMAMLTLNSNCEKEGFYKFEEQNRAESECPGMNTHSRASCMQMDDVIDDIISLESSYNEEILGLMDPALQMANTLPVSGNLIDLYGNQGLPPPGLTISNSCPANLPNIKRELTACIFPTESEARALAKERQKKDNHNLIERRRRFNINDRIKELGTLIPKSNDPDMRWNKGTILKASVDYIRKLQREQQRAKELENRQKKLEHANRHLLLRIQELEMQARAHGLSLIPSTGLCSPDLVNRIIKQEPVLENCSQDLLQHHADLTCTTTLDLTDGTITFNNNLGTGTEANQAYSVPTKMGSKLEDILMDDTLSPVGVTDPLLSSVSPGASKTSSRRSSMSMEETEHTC
FBW7 activator – activators of human E3 ligase FBW7 | Q969H0 | AlphaScreen FBW7–phospho-cyclin E peptide binding, activator screen | normalized activity (activation), % at 26.1 µM | 650,000 compounds, 0.13% hits; in the data active = normalized activity above about 1.9%;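 also: purified mutant Fbw7 with reduced substrate affinity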
TEAD-YAP inh – TEAD-YAP interaction inhibition. HEK-TIYL cells, TEAD-Gal4/YAP UAS-luciferase luminescence. inhibition, % at 9.12 µM. 640,000 compounds, 1.4% hits. AID 1259422; in the data active = inhibition above about 32%;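 also: 0% = median of test compound wells and 100% = reference inhibitor wells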
* hit, by the source's call. Only some compounds are listed: those with a hit (about 3.4% of all), similar ones and a draw of the others.

SMILES | GPR151 ag | MITF inh | FBW7 activator | TEAD-YAP inh
CC(C)(C)c1ccc(-c2nc3ccccc3c(=O)n2NC(=O)c2cccnc2)cc1 | 1.0 | 9.9 | -0.1 | 83.5*
CCOc1cc(CN2CCCC2)ccc1OC | -1.1 | 24.8 | -0.1 | 20.3
O=C(C1CC1)N1CCc2cc(Br)cc(S(=O)(=O)Nc3cccc(F)c3)c21 | 1.0 | 10.8 | 0.0 | 42.4*
Nc1nc(NCc2ccccc2)cc(-c2ccc3[nH]ccc3c2)n1 | -0.6 | 0.2 | -0.1 | 34.2*
Cn1nc(-c2ccc(OCC(=O)N3CCCCC3)cc2)c2ccccc2c1=O | 0.2 | 2.0 | 0.0 | 52.1*
COc1ccc(N2CCN(Cc3ccc(Br)o3)CC2)cc1 | -1.3 | 52.5* | -0.1 | 6.0
COCCCNC(=O)c1ccc(SCc2cccc(OC)c2OC)c([N+](=O)[O-])c1 | -0.3 | 3.7 | 0.9 | 61.2*
COc1ccc([N+](=O)[O-])cc1NC(=O)c1ccc(C(C)(C)C)cc1 | 0.4 | 16.5 | 0.3 | 8.6
Cc1ccc(N/C(N)=N/c2nc(CSc3nnc(C)s3)cc(=O)[nH]2)c(C)c1 | -0.1 | 16.8 | 0.0 | 44.4*
C(=N\Nc1ccc2ccccc2n1)/c1cccs1 | -2.1 | 1.2 | -0.1 | 59.5*
O=C1C=CC(=NS(=O)(=O)c2cccc(C(=O)O)c2)C=C1 | -1.3 | 64.3* | -0.2 | -1.7
O=C(COc1ccc(Br)cc1)Nc1nccs1 | -1.8 | -7.5 | -0.1 | 34.6*
CC(=O)C1=C(c2ccc(C3CCCCC3)cc2)N(C(C)=O)n2c(C)nnc2S1 | 0.1 | 15.3 | 0.4 | 40.8*
Cc1ccc(Cl)c(OCC(=O)Nc2nccs2)c1 | 0.0 | 9.9 | 0.0 | 56.1*
CC(=O)c1c(C)[nH]c(C(=O)OCC(=O)Nc2cccc(S(=O)(=O)N3CCCC3)c2)c1C | 0.1 | 5.9 | -0.1 | 32.8*
COC(=O)c1ccc(C2N(O)C3CCCCC3N2O)cc1 (stereo unspecified) | 1.1 | 3.1 | 0.1 | -16.3
Cc1nn(-c2ccccc2)c(C)c1/C=N/Nc1nc(N)ncc1[N+](=O)[O-] | -3.7 | 4.2 | -0.5 | 17.9
CCN1/C(=C/C=C/c2oc3ccc4ccccc4c3[n+]2CC)Oc2ccc3ccccc3c21 | 1.7 | -8.2 | 0.2 | 77.9*
CCOC(=O)C(CC)Oc1ccc2c(C)c(C)c(=O)oc2c1 (stereo unspecified) | 1.6 | 13.8 | 0.0 | 4.2
COc1cc(Nc2cc(N3CCN(C(=O)c4ccco4)CC3)c3noc4c3c2C(=O)c2ccccc2-4)cc(OC)c1OC | -2.2 | 9.1 | -0.4 | 40.0*
Cc1cc(OCCCN2CCOCC2)ccc1C(C)C | -0.8 | 18.0 | 0.1 | -16.7
Cc1c(/C=C/c2nc3ccccc3s2)cc(C#N)n1C | -2.9 | 18.8 | 0.3 | 73.0*
O=C(Nc1ccc(F)c([N+](=O)[O-])c1)c1ccc(-c2cccc(Cl)c2)o1 | -0.7 | 18.6 | -0.1 | 20.3
COc1ccc(/C=C/c2nc3ccccc3c(=O)[nH]2)cc1O | -9.4 | 5.9 | 0.0 | 44.3*
CCOC(=O)C1=C(C)NC2=C(C(=O)C(C(=O)OC)C(C)C2)C1c1ccc(C)cc1 (stereo unspecified) | -1.6 | 10.0 | 0.5 | -1.4
SMILES | GPR151 ag | MITF inh | FBW7 activator | TEAD-YAP inh
CCOc1ccc(C(CC(=O)O)NC(=O)c2cccc(C)c2)cc1OC (stereo unspecified) | 0.0 | -8.7 | -0.1 | 6.2
Cc1oc(-c2ccccc2Cl)nc1CSCC(=O)N1CCCC1 | 0.0 | 8.5 | -0.1 | 58.2*
Cc1cccc(/C=N/Nc2nncc3ccccc23)c1 | -5.9 | -5.7 | -0.2 | 67.2*
O=C(N/N=C/c1ccccc1[N+](=O)[O-])c1ccccc1[N+](=O)[O-] | -1.1 | -4.2 | -0.1 | -46.4
O=C(CN1CCCc2ccccc21)N/N=C/c1ccc(Cl)cc1 | 0.4 | -6.9 | 0.0 | 36.0*
COc1cc(CN2CCN(Cc3cc(OC)c(OC)c(OC)c3)CC2)cc(OC)c1OC | 2.0 | 9.9 | 0.2 | -1.7
O=C(CCS(=O)(=O)Cc1ccccc1Cl)NCc1ccc(F)cc1 | -0.7 | 1.9 | -0.1 | -1.0
CCc1cc2ccccc2nc1SCC(N)=O | 1.5 | 9.1 | -0.1 | -5.7
CN1CCN(c2ccc(-c3nc(NCCCN4CCCC4=O)c4ncn(-c5ccsc5)c4n3)cc2)CC1 | -0.5 | -6.5 | 0.2 | 35.1*
CCn1nc(-c2cc(Br)cs2)nc2c(=O)n(C)c(=O)nc1-2 | -5.6 | 9.4 | -0.2 | -21.4
Cc1ccc(/C=C2/SC(=S)N(c3ccc(CC(=O)O)cc3)C2=O)o1 | 1.3 | 59.0* | -0.2 | -4.7
Cc1c(CCOC(=O)c2ccc([N+](=O)[O-])o2)sc[n+]1CCCS(=O)(=O)O | 0.5 | 0.9 | -0.1 | -0.1
Cc1cccc(NC(=O)C(=O)NCC2CCCO2)c1C (stereo unspecified) | -0.2 | 1.3 | -0.2 | -43.3
CC1CCCN(C2(O)C(=O)Nc3c(C(F)(F)F)cccc32)C1 (stereo unspecified) | 0.7 | -3.8 | 0.0 | -12.2
N#Cc1ccccc1NC(=O)CCN1C(=O)c2ccccc2C1=O | -0.7 | 0.1 | 0.2 | -18.2
Cc1cc(O)cc2c1C(=O)/C(=C/c1cccnc1)O2 | -6.4 | -4.0 | 0.1 | 60.8*
Cc1cc(C(=O)N2CCN(Cc3ccccc3)CC2)on1 | -0.3 | 16.3 | 1.9* | -3.0
CCN1CCc2c(sc(NC(=S)NC(=O)/C=C/c3ccc(OC)c(OC)c3)c2C(N)=O)C1 | 0.4 | -1.5 | -0.1 | -9.7
Oc1c(C(c2ccccn2)N2CCN(c3ccc(F)cc3)CC2)cc(Cl)c2cccnc12 (stereo unspecified) | 0.1 | 25.5 | -0.5 | -2.2
O=C(NCCC1CCCCN1S(=O)(=O)c1cccs1)C(=O)NCc1ccco1 (stereo unspecified) | -0.8 | 16.9 | 0.2 | 1.5
O=C1NN(c2cccc(Cl)c2)C(=O)/C1=C/c1ccc(Br)cc1 | -0.6 | 0.2 | -0.2 | -5.4
COc1cccc(CSc2nncn3c2cc2occc23)c1 | -0.7 | 13.6 | 0.4 | -2.0
COc1ccc(-c2nc(NCCN3CCOCC3)c3ncn(-c4ccsc4)c3n2)cc1 | 0.7 | 7.5 | -0.1 | 50.6*
COc1ccccc1NC(C)C(=O)N/N=C/c1cc(Br)cc([N+](=O)[O-])c1O (stereo unspecified) | 2.0 | -1.3 | -0.3 | 11.6
COc1cccc(/C=C2N=C(/C=C/c3ccccc3)OC/2=O)c1OC | 0.7 | 1.8 | -0.1 | 0.3
SMILES | GPR151 ag | MITF inh | FBW7 activator | TEAD-YAP inh
CCOC(=O)c1c(Cl)ccc2cnc(Nc3ccc(-n4cnc(N5CCOCC5)n4)cc3)nc12 | 0.1 | -0.8 | -0.2 | 58.6*
COc1cc(Nc2cccc(C(=O)NCCc3ccc(O)cc3)n2)cc(OC)c1OC | 0.9 | 13.0 | 0.0 | 34.9*
COc1ccc(C2=NS(=O)(=O)N(C)C(C(=O)NC(C)(C)C)=C2)cc1OC | 0.0 | 2.1 | 0.0 | 10.2
COc1ccc(C)cc1-n1nnnc1SCC(=O)c1[nH]c(C)c(C(C)=O)c1C | 0.0 | 11.6 | -0.1 | 32.7*
O=C1C(Cl)=C(NCCN2CCCCC2)C(=O)c2ccccc21 | -4.4 | 8.6 | 0.0 | 40.6*
Cc1cc(NC(=O)c2ccc3c(c2)OCCO3)on1 | -3.7 | -5.1 | -0.2 | 38.2*
CNC(=O)/C(C#N)=C/c1cc(C)n(-c2ccc(F)cc2)c1C | 0.0 | 9.8 | -0.7 | 71.2*
OC[C@H]1O[C@@H](n2cnc3c(NCc4ccco4)ncnc32)[C@H](O)[C@@H]1O | 0.8 | 0.1 | -0.1 | 73.7*
